Among all 39,000 compounds or so, about 3,300 (8.5%) were called active. Many of the other results were omitted from the sample, so actives are more common in it than they were.

For this assay, the system named is HepG2. The assay is described as follows: cytotoxicity call (relative viability < 0.9). The following applies: 10 µM.
Consider `O=C1N[C@H](Cc2ccccc2)COC(=O)[C@@H](Cc2ccc(F)cc2)CCC=CC[C@@H]1CC(=O)N(CCO)Cc1ccccc1`, for which the cytotoxicity call is “inactive”.
For the compound `COc1ccc(-c2coc3c(O)c(O)c(OC)cc3c2=O)cc1`, the cytotoxicity call is “active”.
In the case of `C[C@@H]1CCCCO[C@H](CN(C)C(=O)c2ccccc2)[C@@H](C)CN([C@H](C)CO)C(=O)c2cc(NC(=O)Cc3ccccc3)ccc2O1`, the cytotoxicity call is “inactive”.
The same measure for `CCO[C@H]1CC(C)(C)NC(=S)N1`: “inactive”.
As for `Cc1noc(C2CNC2)n1`, the cytotoxicity call is “inactive”.
For `COc1ccccc1S(=O)(=O)N(C)C[C@@H]1Oc2cc(C#CCC(C)C)ccc2S(=O)(=O)N([C@H](C)CO)C[C@H]1C`, the cytotoxicity call was “inactive”.
`C[C@H](CO)N1C[C@H](C)[C@@H](CN(C)Cc2ccncc2)OCCCC[C@H](C)Oc2ccc(NC(=O)Nc3ccc(C(F)(F)F)cc3)cc2C1=O`: the cytotoxicity call was “inactive”.
On to `NC[C@H](c1ccccc1Cl)N1CCOCC1`, for which the cytotoxicity call was “inactive”.
For `Cc1cc(C)c(N(Cc2ccccc2)S(=O)(=O)c2ccc(OCCNC(=O)c3cc4ccccc4o3)cc2)c(C(=O)NO)c1`, the cytotoxicity call is “active”.
Take `COc1ccccc1-c1cnc2c(c1)C(=O)N([C@@H](C)CO)C[C@@H](C)[C@@H](CN(C)C(=O)c1cccnc1)O2`: the cytotoxicity call is “inactive”.
Regarding `CN1CCN(C(=O)c2nn(C)c3c2CCN(S(C)(=O)=O)C3)CC1`, the cytotoxicity call was “inactive”.
For the compound `NCc1nnnn1-c1ccc(F)cc1`, the cytotoxicity call was “inactive”.
Turning to `Cc1ccccc1S(=O)(=O)N1C[C@@H](O)COC[C@H]2O[C@H](CC(=O)N3CCC(Cc4ccccc4)CC3)CC[C@@H]21`, the cytotoxicity call was “active”.
As to `O=C(O)c1ccc2ccccc2c1`, the cytotoxicity call was “inactive”.
For `COc1ccc2c3c([nH]c2c1)[C@H](CO)N(C[C@]13CN(Cc2ccccc2F)C1)S(=O)(=O)c1cn(cn1)C`, the cytotoxicity call was “inactive”.
For `C[C@@H]1CN([C@@H](C)CO)C(=O)c2cccc(NC(=O)C3CCCCC3)c2O[C@@H]1CN(C)Cc1ccc(C(=O)Nc2ccccc2N)cc1`, the cytotoxicity call was “active”.
Consider `COc1nc(=NC(=O)NS(=O)(=O)Nc2cccc3cccnc23)nc(OC)[nH]1`, for which the cytotoxicity call was “active”.
As to `C[C@H]1CN([C@@H](C)CO)C(=O)Cc2cc(NC(=O)Nc3cc(Cl)cc(Cl)c3)ccc2O[C@H]1CN(C)S(=O)(=O)c1ccc(Cl)cc1`, the cytotoxicity call is “active”.
In the case of `C[C@H](CO)N1C[C@H](C)[C@@H](CN(C)S(=O)(=O)c2ccccc2)Oc2ccc(NS(=O)(=O)c3ccccc3)cc2C1=O`, the cytotoxicity call is “inactive”.
Consider `C[C@@H]1CN([C@@H](C)CO)C(=O)Cc2cc(NC(=O)c3ccncc3)ccc2O[C@H]1CN(C)Cc1ccc(-c2ccccc2)cc1`, for which the cytotoxicity call was “active”.
For `C[C@@H]1CCCCO[C@H](CN(C)Cc2ccncc2)[C@H](C)CN([C@@H](C)CO)C(=O)c2cc(NC(=O)Nc3ccc4c(c3)OCO4)ccc2O1` the value was “inactive”; for `COCCOC(=O)N1C(=O)[C@@]2(c3cc(C#CC4=CCCCC4)ccc31)[C@H](c1ccc(OCCO)cc1)N1[C@H](c3ccccc3)[C@H](c3ccccc3)OC(=O)[C@H]1[C@@H]2C(=O)N1CCCCCCC1`, “inactive”; for `C[C@@H]1CN([C@H](C)CO)S(=O)(=O)c2ccc(C#Cc3ccccc3)cc2O[C@@H]1CN(C)C(=O)Cc1ccccn1`, “inactive”.
The same measure for `C[C@@H]1CN([C@@H](C)CO)C(=O)c2cc(C3=CCCC3)cnc2O[C@@H]1CN(C)C(=O)Nc1ccc(C(F)(F)F)cc1`: “inactive”; for `O=C(O)c1oc2ccccc2c1CSc1ccc(Cl)cc1`: “inactive”.
With `C=CCOC(=O)[C@@H]1[C@H]2C(=O)O[C@H](c3ccccc3)[C@H](c3ccccc3)N2[C@H](c2ccc(OCCOC(=O)[C@H]3C[C@H]4C(=O)NCC(=O)N4[C@H]3c3cccc(OCCO)c3)cc2)[C@@]12C(=O)Nc1ccc(I)cc12`, the cytotoxicity call was “inactive”.
Consider `Cc1cc(C(=O)Nc2cccc3c2O[C@H](CN(C)Cc2ccccc2)[C@@H](C)CN([C@@H](C)CO)C3=O)n(C)n1`, for which the cytotoxicity call is “inactive”.
For `COc1cccc(S(=O)(=O)N2C[C@H](O)COC[C@H]3O[C@H](CC(=O)NCCCN4CCOCC4)CC[C@@H]32)c1`, the cytotoxicity call was “inactive”.
As to `Cc1ccc(S(=O)(=O)N(C)C[C@H]2Oc3ccc(NC(=O)Nc4ccc(C(F)(F)F)cc4)cc3C(=O)N([C@H](C)CO)C[C@H]2C)cc1`, the cytotoxicity call was “active”.
With `COc1ccc(S(=O)(=O)Nc2ccc3c(c2)CC(=O)N([C@@H](C)CO)C[C@H](C)[C@@H](CN(C)Cc2ccc(Cl)c(Cl)c2)O3)cc1`, the cytotoxicity call is “inactive”.
`NC(=O)CC[C@H](N)C(=O)O`: the cytotoxicity call is “inactive”.
Take `COc1cc2ccc(=O)oc2c(O[C@H]2O[C@@H](CO)[C@@H](O)[C@@H](O)[C@@H]2O)c1O`: the cytotoxicity call was “inactive”.
Turning to `C[C@@H]1CN([C@H](C)CO)C(=O)c2cc(NC(=O)Nc3ccc(C(F)(F)F)cc3)ccc2O[C@H]1CN(C)S(C)(=O)=O`, the cytotoxicity call was “inactive”.
In the case of `C[C@H](CO)N1C[C@H](C)[C@H](CN(C)Cc2ccc(-c3ccccc3)cc2)Oc2ccc(NS(=O)(=O)c3ccccc3)cc2C1=O`, the cytotoxicity call is “inactive”.
The same measure for `CC[C@@H]1OC(=O)C[C@@H](O)[C@H](C)[C@@H](O[C@@H]2O[C@H](C)[C@@H](O)[C@H](N(C)C)[C@H]2O)[C@@H](CCN2C[C@H](C)C[C@H](C)C2)C[C@@H](C)C(=O)/C=C/C(C)=C\[C@@H]1CO[C@@H]1O[C@H](C)[C@@H](O)[C@@H](OC)[C@H]1OC`: “inactive”; for `CNCc1nc(C)no1`: “inactive”; for `C[C@@H]1CN([C@@H](C)CO)C(=O)Cc2cc(NC(=O)Cc3ccccc3)ccc2O[C@H]1CN(C)Cc1ccc(Cl)c(Cl)c1`: “inactive”.
In the case of `COc1ccc(S(=O)(=O)N2C[C@@H](O)COC[C@@H]3O[C@H](CC(=O)NCc4ccc(Cl)c(Cl)c4)CC[C@H]32)cc1`, the cytotoxicity call was “inactive”.
As for `C[C@@H]1CN([C@@H](C)CO)S(=O)(=O)c2ccc(Br)cc2O[C@H]1CN(C)CC1CCOCC1`, the cytotoxicity call is “inactive”.
On to `C[C@@H]1CCCCO[C@H](CN(C)C(=O)Nc2ccc(C(F)(F)F)cc2)[C@@H](C)CN([C@H](C)CO)C(=O)c2cc(NS(=O)(=O)c3ccccc3)ccc2O1`, for which the cytotoxicity call was “inactive”.
As to `CC(C)(C)OC(=O)Nc1cccc([C@@H]2CC(=O)N(C(=O)OCc3ccccc3)[C@@H]2C(=O)Nc2cccc3cccnc23)c1`, the cytotoxicity call was “inactive”.
For `CC(=O)N[C@@H](CC(C)C)C(=O)O` [listing 1 of 2 here] the value was “inactive”; for `COc1ccc([Si](C)(C)[C@@H]2[C@@H](CCO)O[C@]3(C(=O)N(Cc4cccc(N5C(=O)c6cccc7cccc5c67)c4)c4ccccc43)[C@H]2C)cc1`, “active”.
For `CC(=O)N[C@@H](CC(C)C)C(=O)O` [listing 2 of 2 here] the value was “inactive”.
In the case of `COc1ccc(NC(=O)Nc2ccc3c(c2)C(=O)N([C@@H](C)CO)C[C@H](C)[C@@H](CN(C)Cc2ccccc2)OCCCC[C@@H](C)O3)cc1`, the cytotoxicity call is “inactive”.
Turning to `C[C@H](CO)N1C[C@H](C)[C@@H](CN(C)Cc2ccc(Cl)c(Cl)c2)Oc2ccc(NS(=O)(=O)c3ccc(F)cc3)cc2C1=O`, the cytotoxicity call was “inactive”.
Take `C/C(C[P+](c1ccccc1)(c1ccccc1)c1ccccc1)=N\NC(=O)CCCCCC(=O)Nc1ccccc1O`: the cytotoxicity call was “inactive”.
For `C[C@@H]1CCCCO[C@@H](CN(C)C(=O)Cc2ccccc2)[C@@H](C)CN([C@@H](C)CO)C(=O)c2cc(NC(=O)Nc3ccc(F)cc3)ccc2O1` the value was “inactive”; for `CC1(C)CCC(c2ccc(Cl)cc2)=C(CN2CCN(c3ccc(C(=O)NS(=O)(=O)c4ccc(N[C@@H](CCN5CCOCC5)CSc5ccccc5)c(S(=O)(=O)C(F)(F)F)c4)cc3)CC2)C1`, “active”.
Regarding `CC(C)NC(=O)N(C)C[C@@H]1Oc2ncc(-c3ccc(C(=O)N(C)C)cc3)cc2C(=O)N([C@H](C)CO)C[C@@H]1C`, the cytotoxicity call was “inactive”.
For `C[C@@H]1CN([C@H](C)CO)C(=O)c2cc(NC(=O)Nc3ccc(F)cc3)ccc2O[C@@H](C)CCCCO[C@H]1CN(C)C(=O)Nc1ccc(C(F)(F)F)cc1` the value was “active”; for `C[C@@H]1CN([C@@H](C)CO)C(=O)Cc2cc(NC(=O)NC3CCCCC3)ccc2O[C@H]1CN(C)Cc1ccc(C(F)(F)F)cc1`, “inactive”; for `Cc1ccc(S(=O)(=O)Nc2ccc3c(c2)C(=O)N([C@H](C)CO)C[C@@H](C)[C@H](CN(C)S(=O)(=O)c2ccc(C)cc2)OCCCC[C@@H](C)O3)cc1`, “inactive”.
Consider `C[C@@H]1CN([C@H](C)CO)C(=O)c2cccc(NC(=O)Nc3ccc(C(F)(F)F)cc3)c2O[C@@H]1CN(C)Cc1ccc(C(=O)Nc2ccccc2N)cc1`, for which the cytotoxicity call was “inactive”.
For `CC(C)CC#Cc1ccc2c(c1)O[C@@H](CN(C)S(=O)(=O)c1cccc(F)c1)[C@H](C)CN([C@@H](C)CO)S2(=O)=O` the value was “inactive”; for `COc1ccc(NC(=O)Nc2ccc3c(c2)C(=O)N([C@@H](C)CO)C[C@@H](C)[C@H](CN(C)Cc2ccc(Cl)c(Cl)c2)O3)cc1`, “inactive”.
On to `C[C@@H]1CN([C@H](C)CO)C(=O)c2c(c3ccccc3n2C)-c2ccccc2CO[C@H]1CN(C)Cc1cccc(F)c1`, for which the cytotoxicity call was “inactive”.
In the case of `COc1ccc(/C=C/CN2CCC(C(=O)N[C@@H](c3ccc(-c4ccccc4)cc3)c3cnccn3)CC2)cc1`, the cytotoxicity call was “active”.
For `O=C(Nc1cc(C(=O)Nc2ccc(S(=O)(=O)O)cc2S(=O)(=O)O)cc(C(=O)Nc2ccc(S(=O)(=O)O)cc2S(=O)(=O)O)c1)Nc1cc(C(=O)Nc2ccc(S(=O)(=O)O)cc2S(=O)(=O)O)cc(C(=O)Nc2ccc(S(=O)(=O)O)cc2S(=O)(=O)O)c1`, the cytotoxicity call is “inactive”.
For `C[C@H]1CC=CC[C@H](c2cccc(Cl)c2)NC(=O)[C@H](Cc2ccccc2)N(C)C(=O)c2ccccc2O1`, the cytotoxicity call is “inactive”.
For `Cc1ccc(S(=O)(=O)N(C)C[C@H]2OCCCC[C@H](C)Oc3ccc(NS(C)(=O)=O)cc3C(=O)N([C@H](C)CO)C[C@H]2C)cc1` the value was “inactive”.
As to `C[C@H]1CN([C@@H](C)CO)C(=O)c2cc(NC(=O)Nc3ccc(F)cc3)ccc2O[C@H]1CN(C)Cc1ccc(Oc2ccccc2)cc1`, the cytotoxicity call was “inactive”.
The same measure for `C[C@H]1CN([C@@H](C)CO)C(=O)Cc2cc(NC(=O)Nc3ccc(C(F)(F)F)cc3)ccc2O[C@H]1CN(C)Cc1ccc(C(F)(F)F)cc1`: “active”; for `COc1ccc(NC(=O)Nc2ccc3c(c2)C(=O)N([C@H](C)CO)C[C@H](C)[C@@H](CN(C)C(=O)Nc2cccc4ccccc24)OCCCC[C@@H](C)O3)cc1`: “inactive”.
